The target in this assay is pT7_6His-AlfaTag-HOXD13 (human, UniProt P35453 263-343). Nature of the assay: PADIT-seq. The following applies: dsDNA, one strand shown.
pT7_6His-AlfaTag-HOXD13, sequence (P35453 263-343): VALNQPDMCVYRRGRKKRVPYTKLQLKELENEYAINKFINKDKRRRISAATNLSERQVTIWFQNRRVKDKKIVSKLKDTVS
“CTCGAGGATATCAAGATCTGGCCTCGGCCGCTGACGCGGAACCTCTAGCTAGCCGACTCACTATAGGGATAATCGCCCTGAGCAAAGACC”: the binding signal was -0.995 ± 0.158 log2FC.
Regarding “CTCGAGGATATCAAGATCTGGCCTCGGCTTTTTACAAGGAACCTCTAGCTAGCCGACTCACTATAGGGATAATCGCCCTGAGCAAAGACC”, the binding signal came to 3.28 ± 0.0787 log2FC.
To “CTCGAGGATATCAAGATCTGGCCTCGGCTGCTTAAAAGGAACCTCTAGCTAGCCGACTCACTATAGGGATAATCGCCCTGAGCAAAGACC” belongs 0.659 ± 0.091 log2FC.
The value for “CTCGAGGATATCAAGATCTGGCCTCGGCGCGTGGAAGGGAACCTCTAGCTAGCCGACTCACTATAGGGATAATCGCCCTGAGCAAAGACC” was -0.832 ± 0.125 log2FC; that for “CTCGAGGATATCAAGATCTGGCCTCGGCATTTTATTTGGAACCTCTAGCTAGCCGACTCACTATAGGGATAATCGCCCTGAGCAAAGACC” was 2.85 ± 0.07 log2FC.
“CTCGAGGATATCAAGATCTGGCCTCGGCATTTTAAAGGGAACCTCTAGCTAGCCGACTCACTATAGGGATAATCGCCCTGAGCAAAGACC” yielded a binding signal of 2.62 ± 0.0783 log2FC.
Take “CTCGAGGATATCAAGATCTGGCCTCGGCGGCTTAAAAGGAACCTCTAGCTAGCCGACTCACTATAGGGATAATCGCCCTGAGCAAAGACC”: the binding signal is -0.00793 ± 0.0839 log2FC.
The value for “CTCGAGGATATCAAGATCTGGCCTCGGCCGCATAAAAGGAACCTCTAGCTAGCCGACTCACTATAGGGATAATCGCCCTGAGCAAAGACC” was 1.46 ± 0.0793 log2FC; that for “CTCGAGGATATCAAGATCTGGCCTCGGCCTTTTAGTTGGAACCTCTAGCTAGCCGACTCACTATAGGGATAATCGCCCTGAGCAAAGACC” was 0.113 ± 0.0927 log2FC; that for “CTCGAGGATATCAAGATCTGGCCTCGGCCGTGTAAAAGGAACCTCTAGCTAGCCGACTCACTATAGGGATAATCGCCCTGAGCAAAGACC” was 1.58 ± 0.0857 log2FC.
The value for “CTCGAGGATATCAAGATCTGGCCTCGGCATTTTATGAGGAACCTCTAGCTAGCCGACTCACTATAGGGATAATCGCCCTGAGCAAAGACC” was 3.3 ± 0.0767 log2FC.
To “CTCGAGGATATCAAGATCTGGCCTCGGCATTTTAACCGGAACCTCTAGCTAGCCGACTCACTATAGGGATAATCGCCCTGAGCAAAGACC” belongs 1.17 ± 0.0785 log2FC.
The sequence “CTCGAGGATATCAAGATCTGGCCTCGGCTTCTTAAAAGGAACCTCTAGCTAGCCGACTCACTATAGGGATAATCGCCCTGAGCAAAGACC” came in with a binding signal of 0.549 ± 0.0953 log2FC.
The sequence “CTCGAGGATATCAAGATCTGGCCTCGGCCTCCTAAAAGGAACCTCTAGCTAGCCGACTCACTATAGGGATAATCGCCCTGAGCAAAGACC” yielded a binding signal of 0.715 ± 0.108 log2FC.
As for “CTCGAGGATATCAAGATCTGGCCTCGGCATGGTAAAAGGAACCTCTAGCTAGCCGACTCACTATAGGGATAATCGCCCTGAGCAAAGACC”, the binding signal was found to be 1.03 ± 0.0704 log2FC.
The value for “CTCGAGGATATCAAGATCTGGCCTCGGCTTTTTAGACGGAACCTCTAGCTAGCCGACTCACTATAGGGATAATCGCCCTGAGCAAAGACC” was -0.513 ± 0.133 log2FC.
To “CTCGAGGATATCAAGATCTGGCCTCGGCGCGCGCGCGGGAACCTCTAGCTAGCCGACTCACTATAGGGATAATCGCCCTGAGCAAAGACC” belongs -1.01 ± 0.148 log2FC; to “CTCGAGGATATCAAGATCTGGCCTCGGCTTTTTATCTGGAACCTCTAGCTAGCCGACTCACTATAGGGATAATCGCCCTGAGCAAAGACC”, 0.754 ± 0.104 log2FC.
As to “CTCGAGGATATCAAGATCTGGCCTCGGCTGTCTAAAAGGAACCTCTAGCTAGCCGACTCACTATAGGGATAATCGCCCTGAGCAAAGACC”, the binding signal was -0.572 ± 0.102 log2FC.
The value for “CTCGAGGATATCAAGATCTGGCCTCGGCTTTTTAGGAGGAACCTCTAGCTAGCCGACTCACTATAGGGATAATCGCCCTGAGCAAAGACC” was 1.41 ± 0.0944 log2FC; that for “CTCGAGGATATCAAGATCTGGCCTCGGCCTTTTAAATGGAACCTCTAGCTAGCCGACTCACTATAGGGATAATCGCCCTGAGCAAAGACC” was 2.36 ± 0.0747 log2FC; that for “CTCGAGGATATCAAGATCTGGCCTCGGCGCGGAAGCGGGAACCTCTAGCTAGCCGACTCACTATAGGGATAATCGCCCTGAGCAAAGACC” was -0.566 ± 0.121 log2FC.
The value for “CTCGAGGATATCAAGATCTGGCCTCGGCCACTTAAAAGGAACCTCTAGCTAGCCGACTCACTATAGGGATAATCGCCCTGAGCAAAGACC” was 1.17 ± 0.0931 log2FC; that for “CTCGAGGATATCAAGATCTGGCCTCGGCATTTTAAATGGAACCTCTAGCTAGCCGACTCACTATAGGGATAATCGCCCTGAGCAAAGACC” was 1.82 ± 0.0848 log2FC.
To “CTCGAGGATATCAAGATCTGGCCTCGGCTGATGGGCGGGAACCTCTAGCTAGCCGACTCACTATAGGGATAATCGCCCTGAGCAAAGACC” belongs -0.976 ± 0.109 log2FC; to “CTCGAGGATATCAAGATCTGGCCTCGGCGATCCACGCGGAACCTCTAGCTAGCCGACTCACTATAGGGATAATCGCCCTGAGCAAAGACC”, -1.01 ± 0.105 log2FC; to “CTCGAGGATATCAAGATCTGGCCTCGGCTTTTTAAGTGGAACCTCTAGCTAGCCGACTCACTATAGGGATAATCGCCCTGAGCAAAGACC”, 1.17 ± 0.094 log2FC.
The sequence “CTCGAGGATATCAAGATCTGGCCTCGGCATTGTAAAAGGAACCTCTAGCTAGCCGACTCACTATAGGGATAATCGCCCTGAGCAAAGACC” had a binding signal of 2.55 ± 0.0888 log2FC.
“CTCGAGGATATCAAGATCTGGCCTCGGCATTTTATAGGGAACCTCTAGCTAGCCGACTCACTATAGGGATAATCGCCCTGAGCAAAGACC” displayed a binding signal of 3.25 ± 0.0782 log2FC.
Sequence “CTCGAGGATATCAAGATCTGGCCTCGGCTTTTTAATGGGAACCTCTAGCTAGCCGACTCACTATAGGGATAATCGCCCTGAGCAAAGACC” gave a binding signal of 2.57 ± 0.0871 log2FC.
The value for “CTCGAGGATATCAAGATCTGGCCTCGGCATTTTACTAGGAACCTCTAGCTAGCCGACTCACTATAGGGATAATCGCCCTGAGCAAAGACC” was 3.18 ± 0.0699 log2FC; that for “CTCGAGGATATCAAGATCTGGCCTCGGCCTTTTATAGGGAACCTCTAGCTAGCCGACTCACTATAGGGATAATCGCCCTGAGCAAAGACC” was 3.21 ± 0.0791 log2FC.
As for “CTCGAGGATATCAAGATCTGGCCTCGGCGCGGTAAAAGGAACCTCTAGCTAGCCGACTCACTATAGGGATAATCGCCCTGAGCAAAGACC”, the binding signal stood at 0.513 ± 0.0756 log2FC.
On to “CTCGAGGATATCAAGATCTGGCCTCGGCCTGGTAAAAGGAACCTCTAGCTAGCCGACTCACTATAGGGATAATCGCCCTGAGCAAAGACC”, for which the binding signal was found to be 0.442 ± 0.0982 log2FC.
“CTCGAGGATATCAAGATCTGGCCTCGGCCTATTAAAAGGAACCTCTAGCTAGCCGACTCACTATAGGGATAATCGCCCTGAGCAAAGACC” returned a binding signal of 3.05 ± 0.0763 log2FC.
To “CTCGAGGATATCAAGATCTGGCCTCGGCTTTTTAGTCGGAACCTCTAGCTAGCCGACTCACTATAGGGATAATCGCCCTGAGCAAAGACC” belongs -0.553 ± 0.126 log2FC; to “CTCGAGGATATCAAGATCTGGCCTCGGCGCGTTAAAAGGAACCTCTAGCTAGCCGACTCACTATAGGGATAATCGCCCTGAGCAAAGACC”, 1.22 ± 0.079 log2FC.
To “CTCGAGGATATCAAGATCTGGCCTCGGCCCCTTAAAAGGAACCTCTAGCTAGCCGACTCACTATAGGGATAATCGCCCTGAGCAAAGACC” belongs 2.7 ± 0.0989 log2FC; to “CTCGAGGATATCAAGATCTGGCCTCGGCGTTTTAGGGGGAACCTCTAGCTAGCCGACTCACTATAGGGATAATCGCCCTGAGCAAAGACC”, 1.59 ± 0.0927 log2FC.

The values are drawn from article doi:10.1101/2024.03.05.583629.
